# Compound activity (PubChem)
# This excerpt belongs to a sample that is enriched for hits.
# TTR transcr act: increases transthyretin transcription. AID 1117267. 92,000 compounds, 1.3% hits. SH-SY5Y TTR promoter Gaussia luciferase, luminescence; 100% = recombinant luciferase protein wells. activation, % at 16.7 µM;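 active means activation above the mean of all tested compounds plus 3 SD, cut at about 9.5% in these data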;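 further: cells exposed to compounds for one day before reading; 0% = median of all test compound wells on the plate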
# TTR inh HuH7: HuH7 TTR transcription inhibition, counter-screen; shares compounds with TTR transcr act; HuH7 TTR promoter-Gaussia luciferase reporter, luminescence; inhibition, % at 16.7 µM; 1,100 compounds, 4% hits; AID 1117279;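 active means average inhibition above the solvent-only control wells' mean plus 3 SD, cut at about 15% in these data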;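 further: 0% = cells with DMSO only and 100% = cells with inhibitor control FD; inhibitors lower well luminescence so higher value means more inhibition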
# TTR act confirm: human TTR transcription activation, confirmation. shares compounds with TTR transcr act. SHSY5Y TTR promoter Gaussia luciferase, luminescence; 100% = purified Lucia enzyme wells, no cells. activation, % at 16.7 µM. 1,100 tested, under 10 active. AID 1117280;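 active means mean activation above a set limit taken from the earlier primary screen, cut at about 11% in these data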;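 further: 0% = DMSO-treated cells and 100% = recombinant Lucia luciferase without cells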
# An asterisk follows results filed as active.
SMILES,TTR transcr act,others
COc1ccc(-n2c(SCC(=O)Nc3nccs3)nc3c(c2=O)SCC3)cc1,2,
CC(=O)N1CCN(c2cc(-c3ccco3)nc3cc(-c4ccccc4)nn23)CC1,-1,
Cc1ccc(/C(N)=N/OC(=O)c2ccc(Cl)cc2Cl)cc1,20*,TTR inh HuH7=6;TTR act confirm=-1
CCCCNC(=O)NS(=O)(=O)c1cnccc1Sc1ccc(Cl)cc1,16*,TTR inh HuH7=-17;TTR act confirm=0
CCn1c(C)nc2cc(S(=O)(=O)N3CCCC3)ccc21,0,
CCN1C[C@@H]2[C@@H]3C(=O)N(Cc4ccccc4)C(=O)[C@@H]3[C@](C)(C(=O)OC)N2C1=NC1CCCCC1,25*,TTR inh HuH7=-2;TTR act confirm=0
O=C(C(c1ccccc1)c1ccccc1)N1CCN(CCN2C(=O)c3cccc4cccc(c34)C2=O)CC1,0,
CC(=O)O[C@H]1CC[C@]2(C)C3CC[C@]4(C)[C@@H]([C@H](C)/C=C/[C@H](C)C(C)C)CC[C@H]4[C@@]34C=C[C@]2(C1)N(C(=O)c1ccccc1)O4 (stereo not given in full),-2,
Cc1cccc(NC(=S)N2CCN(c3ccc(F)cc3)CC2)c1,11*,TTR inh HuH7=-1;TTR act confirm=0
C=C1[C@@H](CCO)N(S(=O)C(C)(C)C)C[C@@H]1C (stereo not given in full),2,
COC(=O)[C@H](C)NC(=O)[C@H](CC(C)C)NC(=O)OC(C)(C)C,-2,
O=C(CSc1nnc(Cc2ccccc2)o1)N1CCc2ccccc21,0,
Cc1csc(SCC(=O)NC23CC4CC(CC(C4)C2)C3)n1,11*,TTR inh HuH7=-7;TTR act confirm=1
CCc1noc(C)c1C(=O)N1CCN(S(=O)(=O)c2ccc(Br)cc2)CC1,1,
CC1(c2ccccc2)CC(=O)N(c2ccc(NC(=O)c3ccccn3)cc2Cl)C1=O (stereo not given),0,
CC1=C(C(=O)OC(C)C)C(c2cccs2)N2C(=O)CCSC2=N1 (stereo not given),-2,
COC(=O)C(CSCc1ccccc1)NC(=O)CCNC(=O)OCc1ccccc1 (stereo not given),14*,TTR inh HuH7=-16;TTR act confirm=0
COc1ccc2c(CCN3C(=O)c4ccccc4C3=O)c(-c3c(CCN4C(=O)c5ccccc5C4=O)c4ccccc4n3C(=O)OC(C)(C)C)[nH]c2c1,0,
CCN(CC)c1ccc(/C=N/NC(=O)c2ccc([N+](=O)[O-])cc2)cc1,0,
CN1CC(O)([C@H](Cc2ccccc2)NC(=O)OC(C)(C)C)OCC1C(=O)NCc1cccc2ccccc12 (stereo not given in full),-4,
Cc1ccc([C@H]2C(C(=O)O)=CC[C@@H](c3cccc(C)c3)N2S(=O)(=O)c2ccc(C)cc2)cc1,4,
COc1ccc(Oc2c(-c3cccs3)cnn(-c3ccc(C)cc3)c2=O)cc1,0,
CCC(c1nnc(SCC(=O)Nc2ccc(C(N)=O)cc2)n1Cc1ccccc1)N(C)C (stereo not given),0,
Cc1ccc2c(COC(=O)C3CC(=O)N(c4ccc5c(c4)OCCO5)C3)cc(=O)oc2c1 (stereo not given),-2,
O=C(CCN1CCOCC1)Nc1cc(C(=O)Nc2ccccc2F)ccc1N1CC2CC(C1)c1cccc(=O)n1C2 (stereo not given),0,
SMILES,TTR transcr act,others
O=C(OCc1cn(Cc2cccc(F)c2)nn1)N1CCCCC1,-1,
CC1(C)Oc2ccc3ccc(=O)oc3c2C[C@H]1O,2,
COc1cccc(C(=O)Nc2nc(-c3ccncc3)cs2)c1,-1,
COC(=O)C1=C(C(=O)OC)[C@@]2([C@H](Cc3ccc(C)cc3)Nc3ccccc3)C=C[C@@H]1O2,2,
CC(=O)c1ccc(NC(=O)NC2CCCCN(Cc3ccc(Cl)cc3)C2=O)cc1 (stereo not given),-2,
Cc1cc(C(=O)OCC(=O)Nc2cccc(S(=O)(=O)N(C)C)c2)c2ccccc2n1,-1,
COc1ccccc1OCc1csc(N)n1,24*,TTR inh HuH7=-14;TTR act confirm=0
S=C(Nc1cc(Cl)cc(Cl)c1)NC(c1ccccc1)c1ccccc1,-2,
Cc1nn(-c2ccccc2)c(C)c1C(=O)NCCc1ccccc1,-1,
CCOC(=O)[C@@]12CCCC=C1N(CCc1ccc(Cl)cc1)C(=O)[C@H]2CC(=O)N1CCCCC1,-3,
O=C(Nc1nc2ncccn2c1-c1ccccc1)C1CC1,1,
C[N+](C)(C)CCCNC(=O)c1ccc(/C=N/O)nc1,20*,TTR inh HuH7=-7;TTR act confirm=1
COc1ccc(/C=C/C(=O)C2CC2)cc1Cn1nc(C)c([N+](=O)[O-])c1C,-1,
CCCC1CCC2(CCCN2CCOC(=O)Nc2ccc(F)cc2)CC1 (stereo not given),-2,
Cc1cc(CN2C(=O)c3ccccc3C2=O)on1,15*,TTR inh HuH7=-7;TTR act confirm=0
CCOC(=O)Cc1csc(NC(=O)CSc2nnc(-c3ccc(NS(=O)(=O)CC)cc3)o2)n1,-3,
Cc1ccc2c(NCc3ccco3)nc(NC(C)C)nc2c1,-1,
Cc1cccc(C)c1NC(=O)CNC(=O)C1CCCN(C(=O)c2ccc(Cl)cc2)C1 (stereo not given),26*,TTR inh HuH7=-7;TTR act confirm=-1
Fc1cccc(F)c1Cn1ccc2ccc(-c3ccc4ccn(Cc5c(F)cccc5F)c4c3)cc21,0,
CC1CCC(=O)N(CCSc2ccccc2)CC1 (stereo not given),-3,
COC(=O)Cn1nc(-c2ccccc2)c2cccc(C(F)(F)F)c21,-1,
CCCOc1ccc(-c2nc(CSCC(=O)NC3CC3)c(C)o2)cc1,-1,
O=C(COc1ccc(-n2cnnn2)cc1)Nc1ccc(F)c(F)c1F,-1,
OCc1c(Cl)nc2ccccn12,2,
CCOCCCNC(=O)c1cc(C)nn1-c1ccccc1,0,
SMILES,TTR transcr act,others
O=C(N/N=C/C=C/c1ccccc1)c1cccnc1,2,
Cc1ccc(S(=O)(=O)Nc2ccc3c(c2)OCCO3)cc1C,6,
CCOc1ccccc1NC(=O)C1CCCN1S(=O)(=O)c1ccc2c(c1)C(C)(C)C(=O)N2C (stereo not given),12*,TTR inh HuH7=-15;TTR act confirm=0
CCOc1ccc(NC(=O)CN(C)C(=O)C2CC(=O)N(CCc3ccccc3)C2)cc1OCC (stereo not given),25*,TTR inh HuH7=-15;TTR act confirm=1
CCCCNC(=O)C1(C)CCC(=O)N1CC(F)(F)F (stereo not given),0,
COC(=O)[C@]12C[C@H](CC(=O)N3CCN(C(=O)c4ccco4)CC3)C(=O)N(Cc3ccc(Cl)cc3Cl)C1=C[C@H](COCc1ccccc1)O[C@@H]2C,-3,
Cc1cccc(N2CCN(S(=O)(=O)c3ccc4c(c3)OCCO4)CC2)c1C,0,
O=C1/C(=C/c2ccncc2)N=C2CCCCCN12,47*,TTR inh HuH7=-12;TTR act confirm=0
COC(=O)[C@]12C[C@H](CC(=O)NCc3ccccc3)C(=O)N(Cc3cccc4ccccc34)C1=C[C@H](COCc1ccccc1)O[C@@H]2C,0,
COc1cc(C(=O)NC2CCCCN(Cc3ccc(Cl)cc3)C2=O)cc(OC)c1OC (stereo not given),0,
Cc1cccc(Cn2cc(COC(=O)N3CCOCC3)nn2)c1,-1,
CCOC(=O)c1cccc(-c2cc(C(C)=O)c3n(c2=O)CCC3)c1,-2,
Cc1cc(C)c(NC(=O)COC(=O)C23CC4CC(CC(O)(C4)C2)C3)c(Cl)c1,2,
CN1CCN(C(=O)/C(=C\c2cccs2)NC(=O)c2ccco2)CC1,9.7*,TTR inh HuH7=3;TTR act confirm=-1
CN(Cc1ccccc1)C(=O)c1[nH]cnc1C(=O)NCC(=O)OC(C)(C)C,11*,TTR inh HuH7=-16;TTR act confirm=22*
